Bioassay records (PubChem)
In the library only some 2.2% were active in any assay of this set; here they are far more common.
EWS-Fli inh = blocks EWS/Fli oncoprotein-driven transcription; A673 NR0B1-luciferase reporter, viability-normalised; inhibition, % at 12.6 µM; 0.67% of 350,000 active;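 active = mean inhibition of at least 50% after viability correction, with every replicate also passing that limit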;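 also: firefly luciferase signal divided by Alamar Blue viability fluorescence both relative to DMSO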
EBV LMP1 NFkB = Epstein-Barr LMP1 NF-kappaB reporter inhibition; inhibition, % at 12.5 µM; AID 504558; LMP1-induced NF-kappaB luciferase reporter cells, luminescence; 0.69% of 350,000 active; in the data active = inhibition above about 41%;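 also: 0% = neutral control wells and 100% = reference inhibitor control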
PGC1a acetyl inh = PGC1a acetylation modulation, inhibitor mode; U2OS PGC1a acetylation, AlphaScreen anti-acetyl-lysine; with virally co-expressed GCN5 acetyltransferase; 0.17% of 350,000 active; AID 651687; inhibition, % at 15.6 µM;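 active = every replicate shows inhibition of at least 40%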;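 also: 0% = neutral control wells and 100% = positive control wells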
PAX8 reporter = inhibitors of PAX8 transcriptional activity in RMG-I cells; RMG-I TPO-luciferase reporter, SteadyGlo, 24 h; inhibition, % at 12.6 µM; 1.2% of 360,000 active; AID 652154;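 active = mean replicate inhibition at least 60% with every replicate also reaching 60%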;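 also: luciferase light reporting Pax8 driven TPO promoter activity; plate controls were median of neutral control wells for no effect and mitoxantrone controls for full effect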
MITF TRPM1 inh = reduces MITF-dependent TRPM1 promoter luciferase signal. 0.83% of 330,000 active. inhibition, % at 12.5 µM. AID 488899. SK-MEL-5 TRPM1 promoter luciferase, 24 h;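 active = mean inhibition across replicates of 60% or more, whatever share of single replicates reaches that level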
LGR2 antag = blocks bursicon-induced cAMP signaling via Drosophila LGR2; AID 720647; HEK293 LGR2, CRE-luciferase, bursicon-stimulated, 4 h; 0.35% of 380,000 active; inhibition, % at 9.99 µM;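 active = drop in luminescence signal, shown as inhibition above about 50% in the replicate tests, limit read from the data, passing the limit was not always enough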;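 also: agonist challenge used bursicon conditioned medium at about half maximal strength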
Starred values were filed as active, the others as inactive; ! = a repeat was not active.

Cc1cc(C)cc(OCC(=O)N/N=C/c2ccc([N+](=O)[O-])o2)c1 was read as EWS-Fli inh 13, EBV LMP1 NFkB -18, PGC1a acetyl inh -39, PAX8 reporter 17, MITF TRPM1 inh 66* and LGR2 antag 9.
For O=C(Nc1ccc(F)cc1)N1CC(=O)N2[C@H](C1)[C@H](c1ccc(C#Cc3ccc(F)cc3)cc1)[C@@H]2CO the results were EWS-Fli inh -5, PGC1a acetyl inh -9, PAX8 reporter 68* and LGR2 antag 22.
For C[C@@H]1CCCCO[C@@H](CN(C)C(=O)Nc2ccc(C(F)(F)F)cc2)[C@@H](C)CN([C@H](C)CO)C(=O)c2cc(NS(=O)(=O)c3ccc(Cl)cc3)ccc2O1 the results were EWS-Fli inh -3, PGC1a acetyl inh 10, PAX8 reporter 82*! and LGR2 antag 11.
C[C@H](NC(=O)[C@@H]1[C@@H](CO)[C@@H]2Cn3c(ccc(-c4ccncc4)c3=O)[C@@H]2N1C)c1ccccc1 was read as EWS-Fli inh 2, PAX8 reporter -2 and LGR2 antag -8.
`CCOC(=O)COc1ccc2nsnc2c1` gave EBV LMP1 NFkB 0, PGC1a acetyl inh -4 and MITF TRPM1 inh -4.
For C[C@@H]1CCCCO[C@H](CN(C)S(C)(=O)=O)[C@H](C)CN([C@@H](C)CO)C(=O)c2cc(NC(=O)Nc3ccc4c(c3)OCO4)ccc2O1 the results were EWS-Fli inh -2, PGC1a acetyl inh 9 and LGR2 antag -11.
For CCCCCCC(=O)N(O)C1CC(=O)N(c2ccc(Cl)cc2)C1=O (configuration not stated) the results were EWS-Fli inh 10, EBV LMP1 NFkB 31, PGC1a acetyl inh 19, PAX8 reporter 0, MITF TRPM1 inh 11 and LGR2 antag 17.
`C[C@@H]1CN([C@H](C)CO)C(=O)c2cc(NS(=O)(=O)c3ccccc3)ccc2O[C@H]1CN(C)Cc1ccc(C(=O)Nc2ccccc2N)cc1` gave EWS-Fli inh 30, PGC1a acetyl inh -13, PAX8 reporter 18 and LGR2 antag -4.
`COc1cc2c3nnc(-c4ccc(F)cc4)c-3cn(Cc3ccccc3)c2cc1OC` gave EWS-Fli inh 42, EBV LMP1 NFkB -158, PGC1a acetyl inh -9, PAX8 reporter 69* and LGR2 antag 16.
`C[C@H](CO)N1C[C@H](C)[C@@H](CN(C)Cc2ccccn2)Oc2cc(C3=CCCCC3)ccc2S1(=O)=O` gave EWS-Fli inh 11, PGC1a acetyl inh -10, PAX8 reporter 13 and LGR2 antag 2.
Screening CN1CCN(C(=O)C[C@@H]2CC[C@@H]3[C@H](COc4ccc(NC(=O)C5CCCC5)cc4C(=O)N3C)O2)CC1 returned EWS-Fli inh 9, PGC1a acetyl inh -5, PAX8 reporter -10 and LGR2 antag 3.
Screening COc1ccc(-c2cc(NC=O)c3ncc(-c4ccc(C(C)=O)cc4)n3c2)cn1 returned EWS-Fli inh 43, PGC1a acetyl inh 5, PAX8 reporter 65* and LGR2 antag 5.
C[C@@H]1CCCCO[C@H](CN(C)Cc2ccc(C(F)(F)F)cc2)[C@H](C)CN([C@H](C)CO)C(=O)c2cc(NC(=O)Nc3ccccc3)ccc2O1 was read as EWS-Fli inh 23, PGC1a acetyl inh 16, PAX8 reporter 64* and LGR2 antag 5.
CCCC#Cc1ccc([C@@H]2[C@H]3CN(S(=O)(=O)c4ccccc4F)CCCCN3[C@H]2CO)cc1 was read as EWS-Fli inh 18, PGC1a acetyl inh -9, PAX8 reporter 95* and LGR2 antag 20.
`Cc1cccc(-n2c(=O)cc(N3CCN(c4ccc(F)cc4)CC3)[nH]c2=O)c1` gave EWS-Fli inh 4, EBV LMP1 NFkB 20, PGC1a acetyl inh 55*, PAX8 reporter -3, MITF TRPM1 inh 9 and LGR2 antag 29.
`CCCNC(=O)COC(=O)/C=C/c1ccc2c(c1)OCO2` gave EWS-Fli inh 3, EBV LMP1 NFkB -1, PAX8 reporter 69*, MITF TRPM1 inh -1 and LGR2 antag -11.
COc1cccc2c1C(=O)c1c(O)c3c(c(O)c1C2=O)C[C@@](O)(C(C)=O)C[C@@H]3O[C@H]1C[C@H](N)[C@H](O)[C@H](C)O1 was read as EWS-Fli inh 70*, EBV LMP1 NFkB 91*, PGC1a acetyl inh 51*, PAX8 reporter 114*, MITF TRPM1 inh 96* and LGR2 antag 100*.
`CN(C)CCN(C(=O)c1cc(Cl)sc1Cl)c1nc2ccc(F)cc2s1` gave EWS-Fli inh -19, EBV LMP1 NFkB -13, PAX8 reporter -28, MITF TRPM1 inh 2 and LGR2 antag -23.
Cc1cccc(Oc2nccc(C(F)(F)F)c2C(=O)Nc2ccc(F)cc2F)c1 was read as EWS-Fli inh -4, EBV LMP1 NFkB -8, PGC1a acetyl inh 85*, PAX8 reporter 3, MITF TRPM1 inh 0 and LGR2 antag -8.
For C[C@H](CO)N1C[C@H](C)[C@@H](CN(C)S(=O)(=O)c2ccc(C(F)(F)F)cc2)OCc2ccccc2-c2c(n(C)c3ccccc23)C1=O the results were EWS-Fli inh 20, PGC1a acetyl inh -8, PAX8 reporter 37 and LGR2 antag 26.
Screening Clc1ccc(OCc2nc(-c3ccccn3)no2)c(Br)c1 returned EWS-Fli inh 24, EBV LMP1 NFkB 6, PGC1a acetyl inh 2, PAX8 reporter -53 and LGR2 antag 69*.
`C[C@@H]1CN([C@H](C)CO)C(=O)c2cc(NC(=O)Cc3ccccc3)ccc2O[C@@H](C)CCCCO[C@@H]1CN(C)CC1CCCCC1` gave EWS-Fli inh 40, PGC1a acetyl inh -6, PAX8 reporter 18 and LGR2 antag 24.
`Cc1ccc2c(c1)c(/C=C/c1cc[n+](C)cc1)c(C)n2C` gave EWS-Fli inh 57*, EBV LMP1 NFkB 13, PAX8 reporter inconclusive, MITF TRPM1 inh inconclusive and LGR2 antag 7.
Screening CC(=NCCN1CCN(C(C)=C2C(=O)c3ccccc3C2=O)CC1)C1=C(O)CC(C)(C)CC1=O returned EWS-Fli inh -2, EBV LMP1 NFkB -23, PGC1a acetyl inh -3, PAX8 reporter 101*, MITF TRPM1 inh 8 and LGR2 antag 11.
For Oc1ccc(COCc2ccccc2)c2cccnc12 the results were EBV LMP1 NFkB 11, PGC1a acetyl inh -11 and MITF TRPM1 inh 23.
CCCOc1ccc2ccccc2c1/C=C1\SC(=O)NC1=O was read as EWS-Fli inh 2, EBV LMP1 NFkB 12, PGC1a acetyl inh 76*, PAX8 reporter 7, MITF TRPM1 inh 9 and LGR2 antag 12.
`C[C@H](NC(=O)C[C@@H]1C=C[C@@H](NC(=O)C2CCC2)[C@@H](CO)O1)c1ccccc1` gave EWS-Fli inh 2, PGC1a acetyl inh 5, PAX8 reporter -5 and LGR2 antag 11.
